This passage reports growth results from PubChem BioAssay (NCI).

Structures are written as SMILES. The panel holds about 83,000 compounds, 20% with a hit somewhere; the sample as a whole holds those more often.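 Each cell line was grown in a 96-well plate and treated with one concentration of compound for 48 hours. Values below 10 were considered active.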 Unmarked numbers belong to inactive results. Active and inactive are the calls of the source.

The experiment concerns HL-60(TB) leukemia. Nature of the experiment: NCI-60 one-dose screen, 48 h (100 = growth as untreated, 0 = no growth, -100 = all killed). The note with it: 10 µM unless noted.
`O=C(Nc1cc(Cl)cc2c1-c1ccc(Cl)cc1C2O)C(Cl)Cl` (stereo unspecified): the growth is 76.2%.
Consider `COc1ccc2cc(-c3nc4ccccc4s3)c(Cl)nc2c1OC`, for which the growth is 91.4%.
With `O=C(NCCCO)c1cc(Cl)ccc1O`, the growth is -13.5% (active).
`Cc1cc(N2CCOCC2)nc(N(CCCNc2ccnc3cc(Cl)ccc23)Cc2ccc3c(c2)OCO3)n1`: the growth is -60.9% (active).
For the compound `Oc1ccccc1/C=N/c1ccccn1`, the growth is 102%.
As to `Cc1noc(C)c1CSc1ccccc1C(=O)N1CCN(c2cccc(C(F)(F)F)c2)CC1`, the growth is 74.4%.
On to `NS(=O)(=O)c1ccc(C(=O)NN2C(=O)c3c(Br)c(Br)c(Br)c(Br)c3C2=O)cc1`, for which the growth was 103%.
As for `CC[C@@H](c1ccc2cc(OC)ccc2c1)C(C)(C)C(=O)F`, the figure is 104%; as for `Nc1ncnc2c1c(-c1ccc(Oc3ccccc3)cc1)nn2CC1SSCC1O` (stereo unspecified), -25.9% (active).
As for `Nc1nc(Nc2ccc(Cl)cc2)nn1S(=O)(=O)c1ccc(-c2ccc(F)cc2)cc1`, the figure is 110%; as for `COc1ccc(CN2c3ccccc3Oc3ccccc32)cc1O`, 15.6%; as for `CCOC(=O)/C(C#N)=C(\C)CCc1ccccc1`, 239%.
As for `CNC(=O)c1ccccc1Nc1nc(Nc2cc(OC)c(OC)c(OC)c2)ncc1Br`, the figure is 19%; as for `O=[N+]([O-])c1ccc(-c2cn(-c3ccccc3)c(-c3ccccc3)n2)cc1`, 87%.
Regarding `c1ccc(-c2nnc(Nc3nnc(-c4ccccc4)s3)s2)cc1`, the growth is 103%.
As for `COc1ccccc1C(=O)Nc1cccc(NC(=O)c2ccoc2C)c1`, the figure is -18.3% (active).
